From PubChem BioAssay AID939 (National Center for Advancing Translational Sciences (NCATS), 2007)
Records with an inconclusive call do not appear. Entries that show only a call come without a potency. The source made the active and inactive calls. Calls come from the whole dose curve; as a rule, active = well fitted activation curve with a large enough effect in the main read-out, with a control signal flat; inconclusive = small, poorly fitted or top-dose-only effect, or effect the other way, or a change in a side signal; inactive = no such curve, though single readings can be large or run the other way.

Target: Thyrotropin receptor (Homo sapiens) (UniProt P16473)
Assay: Confirmation Concentration-Response Assay for Agonists of the Thyroid Stimulating Hormone Receptor
Details: HEK293 TSHR-CNG cells, membrane potential dye, cAMP; series mostly up to 25.6 µM
Excerpt: NIH Chemical Genomics Center [NCGC] NIH Molecular Libraries Screening Centers Network [MLSCN] MLSCN Grant: 1 X01 MH080680-01 PI Name: Dr. Marvin Gershengorn, NIH NCGC Assay Overview: Thyroid Stimulating Hormone Receptor TSH is an alpha/beta heterodimeric glycoprotein hormone secreted from the anterior pituitary gland which belongs to the glycoprotein hormone family. The actions of TSH are mediated by a seven-transmembrane receptor, which upon TSH binding couples preferentially to the G-alpha (s) protein (Gs), resulting in activation of adenylate cyclase and increase in cyclic adenosine 3', 5' monophosphate (cAMP). The TSH receptor (THSR) is mainly expressed in thyroid follicular cells and regulates their growth and function. Recombinant TSH is used to activate TSHR in patients with thyroid cancer receiving thyroid hormone suppression therapy and to screen for residual tumor after surgery, but it is expensive and must be administered intramuscularly. An orally active small molecule TSHR agonist would serve as an invaluable research tool for studying TSHR pharmacology and physiology, and would have multiple advantages in therapeutic settings. However, no selective small molecule agonist of the TSH receptor exists, and no small molecule screen for TSHR agonists has ever been reported. This cell based assay utilized a cyclic nucleotide gated ion channel (CNG) as a biosensor for cAMP induction by potential TSHR agonists. TSHR cell line HEK 293 cells stably expressing the TSHR as well as a modified CNG were purchased from BD biosciences. Stimulation of cAMP production causes the CNG to open and subsequent membrane depolarization to occur. A fluorescent membrane potential dye (BD biosciences) was utilized to detect cAMP stimulation in TSHR cells. The cells were maintained in DMEM medium (Invitrogen) containing 10 % FBS (Hyclone), 100 units/ml Penicillin, 100 ug/ml Streptomycin (Invitrogen), and 250 ug/ml Geneticin (Invitrogen) and 1 ug/ml Puromycin (Invitrogen) at 37C in 5% CO2. HEK 293 cells expressing CNG but without TSHR (parental cells) were used in concert to control for compounds signaling through endogenous receptors and targets of HEK 293 cells.
NCGC Assay Protocol Summary: High Throughput Screening. Freshly passaged cells (TSHR or parental) were dispensed into 1536-well assay plates at 4 ul/well in DMEM containing phenol red (Invitrogen), 10% FCS (Hyclone), and 100 units/ml Penicillin, 100 ug/ml Streptomycin (Invitrogen) and incubated at 37 C with 5% CO2 for 20 to 36 hrs before the robotic screening. The screen was initiated by addition of 4 ul/well membrane potential dye containing 100 uM RO 20-1724 (Sigma Aldrich), followed by 60 min incubation at room temperature to allow for dye equilibration across the cell membrane. 23 nl/well compound or control was then added to the assay plates, which were incubated for additional 30 min before reading a Envision fluorescence plate reader (Perkin Elmer) in bottom-read mode for fluorescence intensity (emission at 590 nm). Keywords: Thyroid-stimulating hormone TSH, TSHR, TSHR agonist, quantitative high throughput screening, qHTS, HTS, probe identification, CNG, cAMP, cyclic nucleotide gated ion channel PubChem
Potency is the fitted concentration of half-maximal effect.

Chain of Thyrotropin receptor (Homo sapiens) (P16473 whole entry, looked up): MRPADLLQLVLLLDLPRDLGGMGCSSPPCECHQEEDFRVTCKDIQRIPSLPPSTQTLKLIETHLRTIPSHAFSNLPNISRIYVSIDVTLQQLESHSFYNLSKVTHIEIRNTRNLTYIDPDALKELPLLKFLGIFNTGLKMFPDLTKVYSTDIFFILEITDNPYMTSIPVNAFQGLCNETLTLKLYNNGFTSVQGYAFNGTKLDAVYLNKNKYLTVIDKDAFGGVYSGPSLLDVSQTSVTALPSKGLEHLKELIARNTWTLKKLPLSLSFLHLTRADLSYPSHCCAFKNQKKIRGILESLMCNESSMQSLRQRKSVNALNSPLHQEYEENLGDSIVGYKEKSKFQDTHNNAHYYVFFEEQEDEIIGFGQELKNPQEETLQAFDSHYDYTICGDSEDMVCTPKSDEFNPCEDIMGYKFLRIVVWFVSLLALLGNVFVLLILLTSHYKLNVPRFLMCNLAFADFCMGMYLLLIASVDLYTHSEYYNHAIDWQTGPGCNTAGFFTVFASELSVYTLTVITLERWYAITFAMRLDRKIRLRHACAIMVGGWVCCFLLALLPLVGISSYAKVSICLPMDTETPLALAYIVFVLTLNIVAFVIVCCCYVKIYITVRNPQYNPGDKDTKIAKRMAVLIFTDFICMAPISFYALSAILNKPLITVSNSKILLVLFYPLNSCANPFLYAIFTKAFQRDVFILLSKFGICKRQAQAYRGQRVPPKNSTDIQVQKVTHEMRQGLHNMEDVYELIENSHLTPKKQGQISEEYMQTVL

SMILES	Potency
CCC(C)(C)n1nnnc1CN(Cc1ccco1)Cc1cc2cc3c(cc2[nH]c1=O)OCO3	inactive
Cc1ccc(S(=O)(=O)N2CCC(C(=O)NCCCN3CCCCCC3)CC2)cc1	inactive
COCCNC(=O)C(c1ccccc1)N(Cc1cccs1)C(=O)Cn1nnc2ccccc21 (stereo not given)	inactive
O=C(CN(Cc1ccc(F)cc1)S(=O)(=O)c1ccccc1)N1CCCCC1	10 µM (active)
O=C1C=C(NCc2ccccc2)C2(CCCCC2)O1	inactive
Cc1nn(-c2ccccc2)c(N2CCCC2)c1/C=N/n1cnc2scc(-c3ccccc3)c2c1=O	1.58 µM (active)
COC(=O)C1=C(C)OC(N)=C(C#N)C1c1c(C)nn(-c2ccccc2)c1Cl (stereo not given)	7.94 µM (active)
C=CCn1c(COc2ccccc2F)nnc1SCC(=O)N1CC(=O)Nc2ccccc21	inactive
O=c1c2ccccc2ncn1-c1ccc2c(c1)OCCO2	inactive
CCc1ccc(-c2nc(CN3CCC(C(=O)N4CCN(c5ccccc5)CC4)CC3)c(C)o2)cc1	inactive
Cc1cc(-n2c(C)cc(C(=O)CSc3nnnn3-c3ccc(Cl)cc3)c2C)no1	3.98 µM (active)
Cc1ccc(N(CC(=O)NCc2ccco2)S(=O)(=O)c2ccccc2)cc1	12.6 µM (active)
Cn1c(=O)[nH]c(=O)c2c1nc(N1CCCCCC1)n2CCCSc1nc2ccccc2o1	inactive
Cc1cc(C)nc(N(C#N)CC(=O)N2CCC(C(N)=O)CC2)n1	inactive
COC(=O)C1=C(C)OC(N)=C(C#N)C1C1CCCCC1 (stereo not given)	6.31 µM (active)
Cn1cccc1Cc1nnc(SCC(N)=O)n1CCc1ccccc1	inactive
O=C1c2ccccc2C(=O)N1Cc1nc(-c2ccccc2)no1	inactive
Cc1ccc2nc(SCC(=O)O)nc(C)c2c1	inactive
CN1C(=O)N(C)C2(c3ccccc3)Nn3c(s/c(=C/c4ccco4)c3=O)=NC12c1ccccc1 (stereo not given)	inactive
COc1ccc(-c2cc(C(F)(F)F)nc(SCCC(=O)N3CCOCC3)n2)cc1	15.8 µM (active)

SMILES	Potency
CCOC(=O)N1CCC(NC(=O)c2ccc(CNS(=O)(=O)c3ccc(F)cc3)cc2)CC1	inactive
CCOc1ccc(N(CC(=O)Nc2ccc(C)cc2)S(=O)(=O)c2c(C)noc2C)cc1	inactive
CCOC(=O)CSc1nnc(NC(=O)c2cccc(S(=O)(=O)N3CCCCC3)c2)s1	inactive
Cc1occc1-c1nnc(SCC(=O)Nc2ccccc2)n1C(C)c1ccccc1 (stereo not given)	12.6 µM (active)
O=C(CN(Cc1ccccc1Cl)C(=O)Cn1nnc(-c2cccs2)n1)NCC1CCCO1 (stereo not given)	inactive
Cc1ccccc1NC(=O)CSc1nnc(-c2ccoc2C)n1CCc1ccccc1	6.31 µM (active)
Cc1ccc(S(=O)(=O)NC(=O)Nn2c(C)nnc2C)cc1	inactive
CCS(=O)(=O)N1CCN(C(C)CCc2ccccc2)CC1 (stereo not given)	inactive
CCOC(=O)c1cnc(-n2nc(C)cc2C)nc1-n1nc(C)cc1C	inactive
CCn1c(=O)c(C(=O)CN2CCCc3ccccc32)c(N)n(Cc2ccccc2)c1=O	inactive
COc1ccc(CNc2nc(SC)n[nH]2)cc1OC	inactive
COc1cc(OC)cc(-c2nnc(SCC(=O)N(C(C)C)C(C)C)o2)c1	12.6 µM (active)
CC1(C)c2ccccc2N2CC(=O)NC21/C=C/c1ccco1 (stereo not given)	12.6 µM (active)
COc1cc(/C=N/n2c(SC)nnc(C(C)(C)C)c2=O)ccc1O	inactive
CN1C(=O)C2C=CC1C1C(=O)N(c3ccccc3)C(=O)C21 (stereo not given)	inactive
O=C(C1COc2ccccc2O1)N1CCCC1 (stereo not given)	inactive
Cc1cccc(NC(=O)CSc2nnc(-c3ccccc3)n2N)c1C	inactive
Cc1onc(-c2ccccc2)c1C(=O)N1CCCSC1=Nc1ccccc1	7.94 µM (active)
COc1cc(NC(=O)c2cc(-n3cnnc3)ccc2Cl)cc(OC)c1	inactive
COc1ccc(C2Nc3ccccc3C(=O)N2Cc2ccco2)cc1COc1ccc(NC(C)=O)cc1 (stereo not given)	0.631 µM (active)
